EBNA-1 inh: blocks EBNA-1 binding to DNA; EBNA-1 DNA binding, fluorescence polarization; inhibition, % at 14.8 µM; 300,000 compounds, 0.34% hits; in the data active = inhibition above about 28%
PAFAH1B2 inh: PAFAH1B2 (human) inhibition; inhibition, % at 3.39 µM; 340,000 compounds, 1.2% hits; P68402; recombinant PAFAH1B2, FP-rhodamine activity probe, fluorescence polarization;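 active = inhibition above the mean of all tested compounds plus 3 SD, cut at about 24% in these data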;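 also: 0% = enzyme with DMSO and 100% = wells lacking PAFAH1B2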
ZTA DNA inh: counter-screen for EBNA-1 inhibitors: inhibitors of Epstein-Barr virus ZTA; P03206; AID 2234; ZTA-DNA binding, fluorescence polarization; 320,000 compounds, 0.15% hits; inhibition, % at 11 µM; in the data active = inhibition above about 33%
PAFAH2 inh: inhibitors of human PAFAH2; Q99487; recombinant PAFAH2, FP-rhodamine activity probe, fluorescence polarization; inhibition, % at 3.39 µM; 340,000 compounds, 0.99% hits; AID 492956;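 active = inhibition above the mean over all tested compounds plus 3 SD, cut at about 30% in these data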;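 also: inhibitors block probe labeling of enzyme so polarization drops; 0% = enzyme with DMSO and 100% = wells lacking PAFAH2 protein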
pPAFAH FP inh: inhibitors of human plasma PAF acetylhydrolase (pPAFAH); inhibition, % at 3.39 µM; 330,000 compounds, 1.5% hits; recombinant pPAFAH, FP-rhodamine probe fluorescence polarization; Q13093;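 active = inhibition above the mean inhibition across the screen plus 3 SD, cut at about 25% in these data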;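 also: inhibitors block binding of the rhodamine activity-based probe so polarization drops; 0% = enzyme with DMSO and 100% = wells lacking pPAFAH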
Target sequence (Q13093 whole entry, looked up): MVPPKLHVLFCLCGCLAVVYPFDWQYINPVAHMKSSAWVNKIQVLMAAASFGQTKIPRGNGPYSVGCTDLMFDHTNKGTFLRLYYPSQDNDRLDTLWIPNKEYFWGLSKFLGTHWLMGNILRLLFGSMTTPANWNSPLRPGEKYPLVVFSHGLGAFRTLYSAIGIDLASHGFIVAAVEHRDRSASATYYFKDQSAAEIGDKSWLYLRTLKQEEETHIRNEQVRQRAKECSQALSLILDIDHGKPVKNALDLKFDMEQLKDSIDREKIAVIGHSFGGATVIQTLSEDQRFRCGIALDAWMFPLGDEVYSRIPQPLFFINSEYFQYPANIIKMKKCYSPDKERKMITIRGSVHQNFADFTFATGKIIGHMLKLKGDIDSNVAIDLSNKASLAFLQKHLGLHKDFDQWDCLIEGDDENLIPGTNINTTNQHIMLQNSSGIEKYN
PAFAH1B3 FP inh: blocks human PAF acetylhydrolase 1B catalytic subunit 3; Q15102; recombinant PAFAH1B3, FP-rhodamine probe, fluorescence polarization; inhibition, % at 3.39 µM; 340,000 compounds, 0.28% hits;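 active = inhibition above the screen-wide average of all tested compounds plus 3 SD, cut at about 25% in these data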;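 also: 0% = enzyme with DMSO only and 100% = wells lacking PAFAH1B3 protein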
* = called active by the depositor; · = no result given. Most compounds without a hit are left out; they make up all but 2.9% or so of the library.

SMILES	EBNA-1 inh	PAFAH1B2 inh	ZTA DNA inh	PAFAH2 inh	pPAFAH FP inh	PAFAH1B3 FP inh
O=C(CSc1ccccc1)N1CCCC(N2CCN(c3cccc(Cl)c3)CC2)C1 (configuration not stated)	3.7	4.0	-11.9	7.7	8.4	11.6
COC(=O)c1sc(NC(=S)NNC(=O)c2c(Br)c(C)nn2C)c(C(=O)OC)c1C	8.3	6.6	13.8	30.0*	20.5	13.4
CCN(CC)c1ccc(/C=C2\C(=O)c3ccc(C(=O)O)cc3C2=O)cc1	-9.8	1.3	20.8	20.3	27.9*	-19.9
CCCCNC(=O)/C(C#N)=C/c1ccc(-c2ccc(S(=O)(=O)N3CCOCC3)cc2)o1	-9.4	2.9	43.7*	-6.5	1.4	2.4
CC1=NN(c2nc(-c3ccc(C)cc3)cs2)C(=O)C1N=Nc1ccccc1O (configuration not stated)	0.2	·	-18.6	·	16.6	·
O=C(O)c1cc(O)c2c(c1)[C@@H]([C@H]1c3cc(C(=O)O)cc(O)c3C(=O)c3c(O[C@@H]4O[C@H](CO)[C@@H](O)[C@H](O)[C@H]4O)cccc31)c1cccc(O[C@@H]3O[C@H](CO)[C@@H](O)[C@H](O)[C@H]3O)c1C2=O	·	·	·	·	95.5*	·
O=C(c1cccc(S(=O)(=O)N2CCc3ccccc32)c1)N1CCCC(C(F)(F)F)C1 (configuration not stated)	-1.4	12.7	-0.5	2.9	5.4	-0.1
CC1=C(CC(=O)c2ccc(Cl)cc2)C(=O)c2ccccc2C1=O	6.7	6.2	-1.3	1.7	28.1*	7.8
Cc1ccc(CSc2nc(N)cc(=O)[nH]2)cc1	-7.7	24.5*	-10.2	-9.7	1.6	-8.5
COc1cc(NC(=O)c2cc(OC)c(OC)c(OC)c2)cc(-n2cnnn2)c1	-5.5	5.6	-14.7	-8.4	6.1	4.7
CC(=O)n1cc(CO)c2ccccc21	2.8	-4.4	4.4	-2.0	-0.6	0.0
O=C(O)CC1(CC(=O)Nc2ccc(F)c(Cl)c2)CCCCC1	-17.9	·	-5.8	·	-1.1	·
O=C(CN1CCC(C(=O)c2cccc(Cl)c2)CC1)Nc1ccc(C(=O)O)cc1	7.3	7.8	6.1	20.2	4.9	8.2
COc1ccc(/C(N)=N/OC(=O)CSc2ccc(C)cc2)cc1OC	-4.5	63.5*	4.1	4.6	4.7	1.0
CC1CCN(S(=O)(=O)c2ccc3c4c2CC(=O)N4CC(C)S3)CC1 (configuration not stated)	-15.5	16.2	-36.7	61.9*	26.7*	-4.7
Cn1nccc1C(=O)Nc1ccn(C23CC4CC(CC(C4)C2)C3)n1	-2.7	24.4*	-19.9	-1.6	4.4	1.5
Cc1ccc(SCC(=O)OCC(=O)NCCc2ccccc2)cc1C	·	11.6	7.9	0.4	29.6*	12.3
CCOC(=O)COc1cc2c(C(=O)OCC)c(C)oc2cc1Br	8.3	4.8	8.8	1.1	7.9	3.8
O=C(NCc1cccnc1)/C(=C/c1ccc(-c2cccc(C(F)(F)F)c2)o1)NC(=O)c1ccccc1	-0.6	5.1	-11.3	-7.1	29.8*	5.1
O=C(Nc1ccc(S(=O)(=O)NCC2CCCO2)cc1)C1CC(=O)N(c2ccccc2)C1 (configuration not stated)	-6.6	0.0	0.8	-3.6	-2.6	3.0
Cc1ccc(S(=O)(=O)N[C@@H](Cc2ccccc2)C(=O)CCl)cc1	2.4	24.4*	4.8	11.0	1.4	7.4
NNC(=O)[C@H](Cc1ccccc1)NC(=O)NCCc1ccccc1	7.4	1.9	-8.3	3.0	3.7	-4.3
CS(=O)(=O)Nc1ccc(C(=O)Nc2ccccc2Sc2ccccc2)cc1	3.5	5.3	2.5	-2.9	30.5*	-0.8
CC(OC(=O)Cc1coc2ccc3ccccc3c12)C(=O)NC(N)=O (configuration not stated)	-17.7	1.9	7.9	0.7	-2.8	-0.6
COC(=O)[C@H](CCSC)NC(=O)Cn1cnc2c(NCc3ccccc3)ncnc21	·	6.0	·	-2.4	-0.3	0.0
SMILES	EBNA-1 inh	PAFAH1B2 inh	ZTA DNA inh	PAFAH2 inh	pPAFAH FP inh	PAFAH1B3 FP inh
CC(=O)NC(Cc1c[nH]c2ccccc12)C(=O)OCC(=O)N1CCN(S(=O)(=O)c2ccc(Cl)cc2)CC1 (configuration not stated)	·	88.1*	·	0.8	·	-0.4
COc1ccc(C(NC(=O)CN2CCCCCC2)c2ccc(OC)cc2)cc1	-4.9	3.0	-10.5	-5.6	11.7	4.2
O=C(NC1CCCCC1)c1sc(=S)n2c1[nH]c(=O)c1ccccc12	-4.8	42.0*	-7.1	56.3*	31.5*	32.4*
CCOc1ccc2nc(SCC(=O)N(CCOC)c3c(N)n(Cc4ccccc4)c(=O)[nH]c3=O)[nH]c2c1	-1.1	8.6	14.7	-0.3	2.2	7.6
CCC(C(=O)NCCCN1CCOCC1)n1c2ccccc2c2nc(=O)cc(C)n21 (configuration not stated)	10.5	1.4	4.5	6.9	3.1	8.2
ONC(=Nc1ccc(Cl)cc1)c1ccccc1	4.2	36.0*	9.0	2.0	-0.6	2.2
O=C(O)c1ccc(Cl)c(S(=O)(=O)N(Cc2ccccc2)c2ccccc2Cl)c1	2.9	28.3*	4.0	12.4	7.0	6.5
COc1ccc(NS(=O)(=O)c2c(C)cc(C)cc2C)cn1	-8.7	1.7	-10.0	-10.4	3.7	4.0
COCC(=O)Nc1ccc(C(=O)Nc2ccccc2Cl)cc1	0.2	·	-1.6	·	1.3	·
Cc1ccc(C2C(C#N)=C(N)SC(N)=C2C#N)o1	-0.4	·	8.6	·	29.3*	·
O=C(Oc1cc2oc(=O)cc(-c3ccccc3)c2cc1Cl)C1CCCCC1	2.5	47.4*	-6.4	-1.4	4.3	5.3
S=c1[nH]nc(-c2cc(-c3ccco3)[nH]n2)n1-c1ccccc1Cl	-6.5	8.8	-9.6	19.1	29.2*	16.8
CCCC(=O)Nc1nc(C)c(-c2csc(Nc3cc(OC)ccc3OC)n2)s1	7.8	12.0	0.7	6.9	28.8*	15.4
CCOC(=O)C(NC(=O)c1ccccc1)=C(C)C	0.9	1.8	1.5	4.6	3.0	4.9
COc1ccccc1C(=O)NC(=O)CSc1nnnn1C	·	7.0	·	0.8	-0.1	3.0
N#C/C(=C/c1ccco1)C(N)=S	10.1	13.9	5.4	34.0*	32.6*	17.3
CCN1CCN(c2cc(C)c3cc(NC(=O)c4cc(OC)cc(OC)c4)ccc3n2)CC1	-8.4	2.7	-7.7	-3.0	28.9*	-1.1
O=C(NC(=S)NNC(=O)c1ccccc1[N+](=O)[O-])c1ccc(Br)cc1	-3.8	8.1	-8.1	6.8	5.1	8.1
CCOc1cc(/C=C(/C#N)c2nc3ccccc3[nH]2)ccc1OCc1ccc(C(=O)O)o1	-1.2	8.4	-3.8	-0.8	4.6	10.9
O=C(CCC(=O)Nc1ccc(F)cc1)N/N=C/c1ccc(Br)cc1	21.4	7.5	11.0	1.8	-0.2	0.3
